From ChEMBL document CHEMBL1961873, “Compounds: GSK PKIS; Assays: Nanosyn kinase panel” (2012)

What was measured:
[1] = tested on: Proto-oncogene tyrosine-protein kinase receptor Ret (Homo sapiens), P07949 [Y791F]; conditions: at 1 µM
[2] = molecular target: Macrophage-stimulating protein receptor (Homo sapiens) (UniProt Q04912); conditions: at 0.1 µM
[3] = molecular target: Macrophage-stimulating protein receptor (Homo sapiens) (UniProt Q04912); conditions: at 1 µM
[4] = molecular target: Proto-oncogene tyrosine-protein kinase ROS (Homo sapiens) (UniProt P08922); conditions: at 0.1 µM
[5] = molecular target: Proto-oncogene tyrosine-protein kinase ROS (Homo sapiens) (UniProt P08922); conditions: at 1 µM
[6] = molecular target: Proto-oncogene tyrosine-protein kinase Src (Homo sapiens) (UniProt P12931); conditions: at 0.1 µM
[7] = molecular target: Proto-oncogene tyrosine-protein kinase Src (Homo sapiens) (UniProt P12931); conditions: at 1 µM
[8] = molecular target: Tyrosine-protein kinase Srms (Homo sapiens) (UniProt Q9H3Y6); conditions: at 0.1 µM
[9] = molecular target: Tyrosine-protein kinase Srms (Homo sapiens) (UniProt Q9H3Y6); conditions: at 1 µM
[10] = molecular target: Tyrosine-protein kinase SYK (Homo sapiens) (UniProt P43405); conditions: at 0.1 µM
[11] = molecular target: Tyrosine-protein kinase SYK (Homo sapiens) (UniProt P43405); conditions: at 1 µM
[12] = molecular target: T1, Tyrosine-protein kinase Tec (Homo sapiens) (UniProt P42680); conditions: at 0.1 µM
T1 sequence (whole entry): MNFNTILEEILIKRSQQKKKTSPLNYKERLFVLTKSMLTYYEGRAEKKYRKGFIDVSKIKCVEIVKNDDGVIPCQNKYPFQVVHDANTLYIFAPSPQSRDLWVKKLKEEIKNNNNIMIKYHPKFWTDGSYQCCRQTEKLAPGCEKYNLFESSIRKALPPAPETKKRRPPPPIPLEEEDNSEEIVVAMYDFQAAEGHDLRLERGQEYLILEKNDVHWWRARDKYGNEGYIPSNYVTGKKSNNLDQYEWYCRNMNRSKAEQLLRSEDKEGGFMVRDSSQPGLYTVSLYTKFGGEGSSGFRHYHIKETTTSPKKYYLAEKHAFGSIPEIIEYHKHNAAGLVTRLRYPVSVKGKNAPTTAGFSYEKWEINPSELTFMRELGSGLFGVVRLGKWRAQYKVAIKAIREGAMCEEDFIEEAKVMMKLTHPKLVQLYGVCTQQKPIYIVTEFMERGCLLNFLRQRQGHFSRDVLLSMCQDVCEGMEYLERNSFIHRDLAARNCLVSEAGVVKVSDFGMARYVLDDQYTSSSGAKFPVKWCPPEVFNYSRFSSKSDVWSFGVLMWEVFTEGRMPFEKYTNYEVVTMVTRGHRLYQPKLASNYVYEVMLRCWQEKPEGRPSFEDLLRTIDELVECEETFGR

[13] = molecular target: T1, Tyrosine-protein kinase Tec (Homo sapiens); conditions: at 1 µM
[14] = molecular target: Angiopoietin-1 receptor (Homo sapiens) (UniProt Q02763); conditions: at 0.1 µM
[15] = molecular target: Angiopoietin-1 receptor (Homo sapiens) (UniProt Q02763); conditions: at 1 µM
[16] = molecular target: T2, Non-receptor tyrosine-protein kinase TNK1 (Homo sapiens) (UniProt Q13470); conditions: at 0.1 µM
T2 sequence (whole entry): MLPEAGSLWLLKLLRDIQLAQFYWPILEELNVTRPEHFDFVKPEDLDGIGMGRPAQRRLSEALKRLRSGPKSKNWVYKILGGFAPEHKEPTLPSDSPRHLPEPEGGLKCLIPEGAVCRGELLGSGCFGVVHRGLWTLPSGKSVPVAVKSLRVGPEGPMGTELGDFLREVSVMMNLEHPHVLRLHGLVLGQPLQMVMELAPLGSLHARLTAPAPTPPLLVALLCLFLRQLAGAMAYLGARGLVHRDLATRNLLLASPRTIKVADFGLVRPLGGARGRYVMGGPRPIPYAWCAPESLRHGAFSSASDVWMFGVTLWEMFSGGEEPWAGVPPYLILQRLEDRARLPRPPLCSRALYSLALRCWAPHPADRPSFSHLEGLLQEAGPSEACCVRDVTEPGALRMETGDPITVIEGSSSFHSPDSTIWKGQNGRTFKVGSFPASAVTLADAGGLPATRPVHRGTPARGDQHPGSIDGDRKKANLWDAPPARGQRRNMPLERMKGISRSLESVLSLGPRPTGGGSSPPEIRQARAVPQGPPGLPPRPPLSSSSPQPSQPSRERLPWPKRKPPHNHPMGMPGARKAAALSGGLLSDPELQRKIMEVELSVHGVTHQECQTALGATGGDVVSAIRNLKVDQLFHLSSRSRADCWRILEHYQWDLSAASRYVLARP

[17] = molecular target: T2, Non-receptor tyrosine-protein kinase TNK1 (Homo sapiens); conditions: at 1 µM
[18] = molecular target: Activated CDC42 kinase 1 (Homo sapiens) (UniProt Q07912); conditions: at 0.1 µM
[19] = molecular target: Activated CDC42 kinase 1 (Homo sapiens) (UniProt Q07912); conditions: at 1 µM
[20] = molecular target: High affinity nerve growth factor receptor (Homo sapiens) (UniProt P04629); conditions: at 0.1 µM;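 also: each value is a mean of replicate percent inhibition readings against TRKA kinase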

Sequence of Proto-oncogene tyrosine-protein kinase ROS (Homo sapiens) (P08922 whole entry): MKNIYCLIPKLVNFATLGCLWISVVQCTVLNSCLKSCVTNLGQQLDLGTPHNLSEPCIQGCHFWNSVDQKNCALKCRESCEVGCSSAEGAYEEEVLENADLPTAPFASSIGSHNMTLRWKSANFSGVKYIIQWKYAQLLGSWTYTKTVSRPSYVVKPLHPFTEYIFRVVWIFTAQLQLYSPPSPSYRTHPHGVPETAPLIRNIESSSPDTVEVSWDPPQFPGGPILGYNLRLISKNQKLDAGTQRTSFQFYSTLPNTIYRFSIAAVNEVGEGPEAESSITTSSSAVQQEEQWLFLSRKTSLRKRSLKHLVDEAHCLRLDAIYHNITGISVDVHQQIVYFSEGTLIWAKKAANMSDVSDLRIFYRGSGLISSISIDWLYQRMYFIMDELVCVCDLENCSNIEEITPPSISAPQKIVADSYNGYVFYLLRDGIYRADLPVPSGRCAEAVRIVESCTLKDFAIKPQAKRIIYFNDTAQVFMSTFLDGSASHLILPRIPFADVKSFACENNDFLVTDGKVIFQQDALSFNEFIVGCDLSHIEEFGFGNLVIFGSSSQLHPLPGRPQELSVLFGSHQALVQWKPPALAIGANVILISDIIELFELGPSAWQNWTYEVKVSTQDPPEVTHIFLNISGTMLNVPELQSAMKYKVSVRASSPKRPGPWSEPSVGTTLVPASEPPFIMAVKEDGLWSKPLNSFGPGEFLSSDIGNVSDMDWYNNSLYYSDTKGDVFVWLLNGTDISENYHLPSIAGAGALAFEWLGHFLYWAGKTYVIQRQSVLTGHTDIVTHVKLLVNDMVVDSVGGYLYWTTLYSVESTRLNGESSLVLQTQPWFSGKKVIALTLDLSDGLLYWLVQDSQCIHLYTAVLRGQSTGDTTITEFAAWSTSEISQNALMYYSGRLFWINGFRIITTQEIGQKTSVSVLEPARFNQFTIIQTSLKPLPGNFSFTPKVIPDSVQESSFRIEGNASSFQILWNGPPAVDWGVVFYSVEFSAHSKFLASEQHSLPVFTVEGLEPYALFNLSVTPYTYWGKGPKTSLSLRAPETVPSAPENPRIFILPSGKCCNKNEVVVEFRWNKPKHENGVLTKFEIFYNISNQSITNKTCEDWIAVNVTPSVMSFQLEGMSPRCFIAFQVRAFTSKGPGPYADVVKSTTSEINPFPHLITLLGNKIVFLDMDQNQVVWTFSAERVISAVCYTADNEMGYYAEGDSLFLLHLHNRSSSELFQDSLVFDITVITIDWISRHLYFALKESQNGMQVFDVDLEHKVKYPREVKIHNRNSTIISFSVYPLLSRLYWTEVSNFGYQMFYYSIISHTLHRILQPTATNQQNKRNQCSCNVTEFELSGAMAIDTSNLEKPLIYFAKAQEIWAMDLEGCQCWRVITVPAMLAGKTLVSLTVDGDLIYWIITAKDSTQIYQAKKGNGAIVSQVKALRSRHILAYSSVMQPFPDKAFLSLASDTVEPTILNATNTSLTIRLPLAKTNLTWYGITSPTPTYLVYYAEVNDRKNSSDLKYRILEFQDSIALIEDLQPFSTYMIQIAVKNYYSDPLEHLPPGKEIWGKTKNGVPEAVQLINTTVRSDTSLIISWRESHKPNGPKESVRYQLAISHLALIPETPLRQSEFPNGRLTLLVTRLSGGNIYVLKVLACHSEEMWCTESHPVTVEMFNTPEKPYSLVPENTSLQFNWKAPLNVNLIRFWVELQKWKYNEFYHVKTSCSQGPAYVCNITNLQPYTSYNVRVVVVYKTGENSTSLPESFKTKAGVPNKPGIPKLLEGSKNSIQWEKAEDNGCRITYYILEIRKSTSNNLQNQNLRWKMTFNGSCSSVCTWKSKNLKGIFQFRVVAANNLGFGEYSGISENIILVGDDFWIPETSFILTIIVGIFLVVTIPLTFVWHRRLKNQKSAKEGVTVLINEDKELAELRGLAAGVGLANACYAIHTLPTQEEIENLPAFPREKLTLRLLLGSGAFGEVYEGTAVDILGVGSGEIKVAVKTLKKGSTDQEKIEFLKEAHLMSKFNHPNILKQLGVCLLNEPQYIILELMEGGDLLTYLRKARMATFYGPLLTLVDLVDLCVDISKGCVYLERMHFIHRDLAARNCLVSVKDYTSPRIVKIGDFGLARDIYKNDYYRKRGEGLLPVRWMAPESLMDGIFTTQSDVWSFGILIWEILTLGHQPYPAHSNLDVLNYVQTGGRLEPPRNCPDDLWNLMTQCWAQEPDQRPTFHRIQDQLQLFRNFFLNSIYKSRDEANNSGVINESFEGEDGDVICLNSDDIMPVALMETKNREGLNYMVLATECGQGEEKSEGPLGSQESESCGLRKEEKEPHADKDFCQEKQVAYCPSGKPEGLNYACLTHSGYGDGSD
Sequence of Proto-oncogene tyrosine-protein kinase receptor Ret (Homo sapiens), P07949 [Y791F] (P07949 whole entry Y791F): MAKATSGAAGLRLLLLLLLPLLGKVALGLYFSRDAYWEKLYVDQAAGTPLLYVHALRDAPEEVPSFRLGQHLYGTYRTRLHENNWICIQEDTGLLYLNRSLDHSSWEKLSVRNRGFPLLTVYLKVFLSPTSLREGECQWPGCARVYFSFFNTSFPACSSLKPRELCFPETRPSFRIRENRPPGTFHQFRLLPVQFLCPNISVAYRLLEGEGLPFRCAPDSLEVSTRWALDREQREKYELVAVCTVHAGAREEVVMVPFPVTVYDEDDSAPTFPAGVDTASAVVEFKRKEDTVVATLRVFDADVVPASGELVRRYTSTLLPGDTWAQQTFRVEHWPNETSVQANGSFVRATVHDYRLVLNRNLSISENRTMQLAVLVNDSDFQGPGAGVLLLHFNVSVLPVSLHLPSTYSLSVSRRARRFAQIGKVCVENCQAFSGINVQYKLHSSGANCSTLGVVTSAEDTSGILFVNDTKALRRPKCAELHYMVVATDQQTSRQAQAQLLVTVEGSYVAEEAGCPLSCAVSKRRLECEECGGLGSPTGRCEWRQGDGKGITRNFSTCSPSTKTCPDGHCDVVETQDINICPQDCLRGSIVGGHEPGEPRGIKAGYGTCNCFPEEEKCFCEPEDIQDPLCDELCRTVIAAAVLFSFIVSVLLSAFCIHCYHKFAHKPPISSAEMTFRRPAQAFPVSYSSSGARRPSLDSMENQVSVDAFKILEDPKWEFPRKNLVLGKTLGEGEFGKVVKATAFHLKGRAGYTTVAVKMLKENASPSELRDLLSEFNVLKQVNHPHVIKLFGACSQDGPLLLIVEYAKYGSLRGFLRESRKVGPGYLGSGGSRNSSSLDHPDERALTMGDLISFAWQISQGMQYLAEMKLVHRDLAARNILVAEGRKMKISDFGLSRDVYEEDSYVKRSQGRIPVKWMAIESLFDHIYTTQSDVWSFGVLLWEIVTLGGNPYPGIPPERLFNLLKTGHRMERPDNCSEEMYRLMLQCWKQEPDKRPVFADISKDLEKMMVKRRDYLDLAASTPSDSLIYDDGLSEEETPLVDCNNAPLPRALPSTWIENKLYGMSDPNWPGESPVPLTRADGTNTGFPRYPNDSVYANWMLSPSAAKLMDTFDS
Sequence of Angiopoietin-1 receptor (Homo sapiens) (Q02763 whole entry): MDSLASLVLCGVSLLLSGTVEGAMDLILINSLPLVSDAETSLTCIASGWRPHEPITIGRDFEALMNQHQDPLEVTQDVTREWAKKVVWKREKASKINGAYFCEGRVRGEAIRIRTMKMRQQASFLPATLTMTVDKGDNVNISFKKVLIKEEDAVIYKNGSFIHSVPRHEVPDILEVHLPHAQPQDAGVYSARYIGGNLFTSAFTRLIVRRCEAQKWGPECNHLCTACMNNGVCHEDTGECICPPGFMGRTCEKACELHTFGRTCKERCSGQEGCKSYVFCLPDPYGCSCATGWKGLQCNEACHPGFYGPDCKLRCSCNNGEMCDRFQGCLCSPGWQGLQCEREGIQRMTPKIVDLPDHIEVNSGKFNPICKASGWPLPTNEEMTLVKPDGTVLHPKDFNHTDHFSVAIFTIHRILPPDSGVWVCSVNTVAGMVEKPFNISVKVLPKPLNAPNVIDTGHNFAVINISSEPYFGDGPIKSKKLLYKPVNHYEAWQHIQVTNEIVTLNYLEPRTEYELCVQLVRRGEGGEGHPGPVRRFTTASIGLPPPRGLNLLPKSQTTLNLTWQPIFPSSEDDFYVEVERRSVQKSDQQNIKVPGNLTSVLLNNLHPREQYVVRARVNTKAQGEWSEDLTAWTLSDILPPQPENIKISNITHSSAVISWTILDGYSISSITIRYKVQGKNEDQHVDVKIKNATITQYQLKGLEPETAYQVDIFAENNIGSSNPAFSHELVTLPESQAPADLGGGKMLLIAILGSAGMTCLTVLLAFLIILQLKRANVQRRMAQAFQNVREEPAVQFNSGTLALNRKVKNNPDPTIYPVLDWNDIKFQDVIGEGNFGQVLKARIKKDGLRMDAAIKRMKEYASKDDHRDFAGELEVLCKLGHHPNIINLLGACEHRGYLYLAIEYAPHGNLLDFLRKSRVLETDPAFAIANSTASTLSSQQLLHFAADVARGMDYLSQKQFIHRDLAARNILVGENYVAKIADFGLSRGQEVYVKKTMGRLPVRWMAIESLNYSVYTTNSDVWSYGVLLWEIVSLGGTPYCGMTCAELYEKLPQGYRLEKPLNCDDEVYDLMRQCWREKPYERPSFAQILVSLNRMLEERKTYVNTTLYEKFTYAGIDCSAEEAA
Sequence of Proto-oncogene tyrosine-protein kinase Src (Homo sapiens) (P12931 2-536 limits assumed): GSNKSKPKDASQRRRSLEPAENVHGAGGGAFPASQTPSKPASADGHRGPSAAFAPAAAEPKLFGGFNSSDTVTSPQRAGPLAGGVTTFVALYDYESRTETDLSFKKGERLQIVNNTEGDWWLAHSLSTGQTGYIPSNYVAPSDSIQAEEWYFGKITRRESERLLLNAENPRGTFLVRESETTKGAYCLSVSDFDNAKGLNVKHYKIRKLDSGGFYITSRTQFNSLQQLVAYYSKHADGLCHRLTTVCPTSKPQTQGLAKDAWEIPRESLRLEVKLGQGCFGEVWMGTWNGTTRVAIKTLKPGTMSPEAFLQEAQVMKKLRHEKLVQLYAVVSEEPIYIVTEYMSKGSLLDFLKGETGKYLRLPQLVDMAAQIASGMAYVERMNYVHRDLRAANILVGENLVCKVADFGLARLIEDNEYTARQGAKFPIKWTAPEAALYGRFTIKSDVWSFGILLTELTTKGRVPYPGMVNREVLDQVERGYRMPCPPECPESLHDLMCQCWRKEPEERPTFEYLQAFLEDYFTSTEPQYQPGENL

| SMILES | inhibition [1] | inhibition [2] | inhibition [3] | inhibition [4] | inhibition [5] | inhibition [6] | inhibition [7] | inhibition [8] | inhibition [9] | inhibition [10] | inhibition [11] | inhibition [12] | inhibition [13] | inhibition [14] | inhibition [15] | inhibition [16] | inhibition [17] | inhibition [18] | inhibition [19] | inhibition [20] |
| --- | --- | --- | --- | --- | --- | --- | --- | --- | --- | --- | --- | --- | --- | --- | --- | --- | --- | --- | --- | --- |
| C#Cc1cccc(Nc2ncnc3ccc(OCCCCNCCS(C)(=O)=O)cc23)c1 | 31.3% | 1.53% | 7.33% | 3.71% | 8.09% | 1.2% | 17.9% | 0.83% | 5.07% | -6.78% | 0.39% | 5.96% | 9.84% | 5.13% | 12.5% | 2.31% | 20.9% | 2.03% | 7.01% | 2.95% |
| O=C(Nc1ccc(Oc2ccc3[nH]c(NC(=O)c4ccccc4)nc3c2)cc1)Nc1cc(C(F)(F)F)ccc1F | 87% | 0.56% | 5.31% | 4.24% | 11.4% | 4.33% | 11.2% | 1.78% | 4.56% | -1% | -0.11% | 4.86% | 8.67% | 9.81% | 60.5% | 4.53% | 40% | 0.59% | 4.59% | 5.99% |
| Cc1ccc(C(=O)NC2CCC2)cc1-c1ccc(C(=O)NCC2CC2)cc1 | 2.67% | 5.75% | 4.87% | 3.25% | 2.72% | 1.78% | 4.45% | -2.12% | -0.59% | -0.95% | 0.85% | 3.37% | 2.28% | 2.59% | 1.2% | -0.31% | -1.43% | 1.04% | 1.08% | -0.6% |
| c1ccc(-c2n[nH]cc2-c2ccnc(-c3ccc(OCCN4CCOCC4)cc3)c2)nc1 | 12.9% | -5.76% | 3.22% | 7.93% | 11.1% | 1.88% | 4.39% | 4.69% | 3.57% | 11.6% | -0.16% | 3.84% | 4.59% | 4.66% | 7.13% | 0.24% | -5.31% | 5.48% | 5.14% | -3.86% |
| COc1cc(C)c(N(C)C(=O)CN(C)C)cc1Nc1nc(Nc2cccc(F)c2C(N)=O)c2cc[nH]c2n1 | 0.99% | 5.06% | 8.44% | 15.3% | 51.2% | 3.62% | 5.62% | -0.25% | -1.33% | -0.33% | 1.76% | -0.85% | 1.07% | 0.26% | 2.24% | 1.97% | 6.22% | 0.62% | 0.64% | 1.62% |
